Bioassay records as filed in PubChem.
ALDH1A1 inh – blocks purified human ALDH1A1 activity. P00352. Purified ALDH1A1, NADH fluorescence, propionaldehyde substrate. Potency, µM (highest dose often 75.3 µM), inactives show at the highest dose activity, negative = inhibition, most hits filed as inhibitors. hit rate 7.3% among 220,000; active means well fitted inhibition curve with a large enough effect, not every such curve was filed as active; inconclusive means small, poorly fitted or top-dose-only effect, or another doubt; inactive means no such curve, though single readings can be large or run the other way;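 further: plate controls were no enzyme wells and a reference inhibitor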
Sfp PPTase inh – blocks B. subtilis Sfp PPTase activity | Q9F4F7 | Biochemical Sfp PPTase activity, qHTS | Potency, µM, for the others: largest response in the series, negative = inhibition, most hits filed as inhibitors | hit rate 3.5% among 310,000;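 further: the enzyme is Sfp with the accession as filed and its product quenches rhodamine fluorescence; 0% = enzyme reaction without inhibitor and -100% = no enzyme wells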
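Compounds were incubated with enzyme (final 15 nM) for 15 min at room temperature before substrate addition started the reaction. Fluorescence at 525 nm excitation, 598 nm emission was recorded immediately and after 30 minutes.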
Gal4-VP16 FLuc – inhibits Gal4-VP16 luciferase reporter, ROR gamma counter-screen; AID 2546; Potency, µM (doses to about 53.6 µM), inactives show top-dose activity, negative = inhibition, usual class: inhibitors; hit rate 3.5% among 310,000; Drosophila S2 Gal4-VP16 UAS-luciferase, luminescence, 20 h;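 further: Gal4-VP16 expression switched on by copper sulfate through the metallothionein promoter; nearly all actives have a fitted effect of over 50% in size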
PLK1 PBD inh – inhibitors of human PLK1 polo-box domain binding; P53350; Plk1 PBD binding of FITC phosphopeptide, fluorescence polarization; Potency, µM, without a hit: max response, negative = inhibition, usual class: inhibitors; hit rate 2.8% among 360,000; AID 720504; further: series mostly up to about 57 µM; nearly all actives have a fitted effect of over 65% in size
RORgamma inh – inhibitors of mouse ROR gamma transcriptional activity. Drosophila S2 Gal4-RORgamma UAS-luciferase reporter, 20 h. Potency, µM (series often up to 53.6 µM), without a hit: top-dose activity change, negative = inhibition, hits mostly inhibitors. hit rate 5.4% among 310,000; further: nearly all actives have a fitted effect of over 60% in size
Target sequence (P51450 whole entry, looked up, the tested form may be a part): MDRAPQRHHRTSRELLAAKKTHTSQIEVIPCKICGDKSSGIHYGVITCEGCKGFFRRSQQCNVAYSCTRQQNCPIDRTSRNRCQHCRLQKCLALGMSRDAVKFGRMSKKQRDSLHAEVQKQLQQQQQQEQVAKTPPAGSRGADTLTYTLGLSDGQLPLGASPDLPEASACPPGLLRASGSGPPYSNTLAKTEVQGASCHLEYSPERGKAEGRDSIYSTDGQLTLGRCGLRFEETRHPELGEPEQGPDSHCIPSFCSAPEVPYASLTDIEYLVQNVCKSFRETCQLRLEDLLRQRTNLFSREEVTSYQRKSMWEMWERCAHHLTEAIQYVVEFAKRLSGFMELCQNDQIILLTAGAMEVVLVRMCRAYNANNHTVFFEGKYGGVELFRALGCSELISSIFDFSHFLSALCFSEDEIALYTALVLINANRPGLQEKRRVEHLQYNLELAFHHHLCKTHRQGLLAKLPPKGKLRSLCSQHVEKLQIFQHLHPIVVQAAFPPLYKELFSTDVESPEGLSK
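Luminescence from a UAS-regulated Photinus luciferase reporter in stably transfected Drosophila Schneider cells is measured; decreased signal marks ROR gamma inhibition. Fusion expression is induced by 700 uM copper sulfate for 20 hr.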
Active calls of the source: *; [ ] = dose if it differs, or a comment. Sampled rows, rich in hits. Any-hit rate of the full collection: about 12%. Unless noted, the call rests on the fitted dose curve; in most records, active means well fitted curve in the direction sought with a large enough effect; inconclusive means small, poorly fitted or top-dose-only effect, or another doubt; inactive means no such curve, though single readings can be large; an effect the other way counts as inactive or inconclusive. Unless noted, on the % scale 0 is the no-effect control and ±100 the full control effect; potency means the concentration at half of the fitted maximal effect.

For O=C(O)c1cccc2c(/C=N/Nc3ccccn3)c[nH]c12 the results were Sfp PPTase inh 50µM*, Gal4-VP16 FLuc -7%, PLK1 PBD inh 1% and RORgamma inh inconclusive.
For Cc1nnc(SCc2nnc(-c3cccs3)o2)n1Cc1ccccc1 the results were ALDH1A1 inh 13µM*, Sfp PPTase inh -2%, Gal4-VP16 FLuc -17%, PLK1 PBD inh 2% and RORgamma inh -23%.
COc1cc(O)ccc1C(C)=O was read as ALDH1A1 inh 0%, Sfp PPTase inh 13%, Gal4-VP16 FLuc 7% and RORgamma inh 5%.
`CC(=O)Nc1ccc(NC(=S)NC(=O)c2ccc(C(C)(C)C)cc2)cc1` gave Sfp PPTase inh -7%, Gal4-VP16 FLuc -5% and RORgamma inh inconclusive.
For CCOC(=O)C1=C(O)C(=O)N(Cc2ccc(C(C)(C)C)cc2)CC1 the results were ALDH1A1 inh 14µM*, Sfp PPTase inh -5%, Gal4-VP16 FLuc 4%, PLK1 PBD inh -16% and RORgamma inh 28%.
Screening CC(Cc1cccs1)NC(=S)Nc1ccccc1 (centres undefined) returned ALDH1A1 inh inconclusive, Sfp PPTase inh -3%, Gal4-VP16 FLuc 7.1µM*, PLK1 PBD inh -18% and RORgamma inh 4.5µM*.
Screening C=CCC(C)(O)C#Cc1ccccc1 (centres undefined) returned ALDH1A1 inh 5%, Sfp PPTase inh 10%, Gal4-VP16 FLuc 1% and RORgamma inh -6%.
CC(C)CN(C(=O)COC(=O)CCc1c[nH]c2ccccc12)C1CCS(=O)(=O)C1 (centres undefined) was read as ALDH1A1 inh 10%, Sfp PPTase inh 3%, Gal4-VP16 FLuc -4%, PLK1 PBD inh -3% and RORgamma inh 13%.
For Cc1ccc(S(=O)(=O)N2CCN(C(=O)N(C)C)CC2)cc1C the results were ALDH1A1 inh inconclusive, Sfp PPTase inh 13%, Gal4-VP16 FLuc 1%, PLK1 PBD inh -6% and RORgamma inh -4%.
Oc1ccc2cc(SSc3ccc4cc(O)ccc4c3)ccc2c1 was read as ALDH1A1 inh -44%, Gal4-VP16 FLuc -20% and RORgamma inh 15%.
`CCOC(=O)C1CCN(C(=O)Cn2nc(CC)n3cccc3c2=O)CC1` gave Sfp PPTase inh 19%, Gal4-VP16 FLuc -4%, PLK1 PBD inh 27µM* and RORgamma inh -2%.
`COc1ccc(NC(=O)N2CCN(S(C)(=O)=O)CC2)cc1` gave ALDH1A1 inh 8%, Sfp PPTase inh 14%, Gal4-VP16 FLuc 4%, PLK1 PBD inh 27µM* and RORgamma inh 1%.
For ClC(Cl)Cl the results were ALDH1A1 inh -14%, Sfp PPTase inh 12%, Gal4-VP16 FLuc -5% and RORgamma inh -1%.
Screening O=[N+]([O-])c1ccc(C(O)CN2CCN(c3ccccc3)CC2)cc1 (centres undefined) returned Sfp PPTase inh 4%, Gal4-VP16 FLuc 2%, PLK1 PBD inh -11% and RORgamma inh 0%.
For Cc1ccc(NC(=O)CN2C(=S)NC(C)(C)CC2C)cc1Cl (centres undefined) the results were ALDH1A1 inh inconclusive, Sfp PPTase inh 6%, Gal4-VP16 FLuc inconclusive, PLK1 PBD inh inconclusive and RORgamma inh 14µM*.
For CC(NC(=S)NC1CCCCC1)c1ccc(C(C)(C)C)cc1 (centres undefined) the results were Sfp PPTase inh 26%, Gal4-VP16 FLuc 2µM*, PLK1 PBD inh -9% and RORgamma inh 1.6µM*.
For CCOC(=O)c1cc(-c2cccc([N+](=O)[O-])c2)n[nH]1 the results were ALDH1A1 inh -14%, Sfp PPTase inh 12%, Gal4-VP16 FLuc 5%, PLK1 PBD inh 0% and RORgamma inh -9%.
For COc1ccc(N(C)S(=O)(=O)c2cccc(C(=O)N3CCN(c4ccccc4)CC3)c2)cc1 the results were PLK1 PBD inh 1%.
`Cc1ccccc1NC(=S)Nc1cccc2cnccc12` gave ALDH1A1 inh inconclusive, Sfp PPTase inh 3.2µM*, Gal4-VP16 FLuc -11%, PLK1 PBD inh inconclusive and RORgamma inh 10µM*.
For O=C(Cc1ccccc1)NCc1n[nH]c(=S)n1-c1ccc(Br)cc1 the results were ALDH1A1 inh 2%, Sfp PPTase inh 9%, Gal4-VP16 FLuc 12%, PLK1 PBD inh 11µM* and RORgamma inh -29%.
`CC1CC(=O)C2=C(C1)Nc1ncnn1C2c1ccccc1` (centres undefined) gave ALDH1A1 inh 18µM*, Sfp PPTase inh -4%, Gal4-VP16 FLuc -17%, PLK1 PBD inh 1% and RORgamma inh 35%.
Cc1ccc(-n2ncc3c(NNC(=O)c4ccco4)ncnc32)cc1Cl was read as Sfp PPTase inh 7%, Gal4-VP16 FLuc 4µM*, PLK1 PBD inh 0% and RORgamma inh 3.2µM*.
For CCOC(=O)c1c(C)[nH]c(C(=O)COC(=O)/C=C/c2cccc(OC)c2OC)c1C the results were ALDH1A1 inh inconclusive, Sfp PPTase inh 17%, Gal4-VP16 FLuc -2%, PLK1 PBD inh -6% and RORgamma inh -30%.
For C[C@H]1CN([C@@H](C)CO)S(=O)(=O)c2ccc(Br)cc2O[C@@H]1CN(C)Cc1cccc(F)c1 the results were PLK1 PBD inh -2%.
Screening CCN1CCN(Cc2ccc(NC(=O)c3cc(NC(=O)c4cc(C)on4)cc(OC)c3)cc2C(F)(F)F)CC1 returned Sfp PPTase inh -5%, Gal4-VP16 FLuc -23%, PLK1 PBD inh -18% and RORgamma inh inconclusive.
For COc1ccc(OCC(O)CN2CCN(Cc3ccc4c(c3)OCO4)CC2)cc1 (centres undefined) the results were ALDH1A1 inh -3%, Sfp PPTase inh 15%, Gal4-VP16 FLuc 2%, PLK1 PBD inh 7% and RORgamma inh -9%.
`Oc1ccc(N2CCN(Cc3cc4c(cc3Br)OCCO4)CC2)cc1` gave Sfp PPTase inh 50µM*, Gal4-VP16 FLuc -1%, PLK1 PBD inh -15% and RORgamma inh -28%.
For Cc1sc2ccccc2[n+]1CCC(C)S(=O)(=O)[O-] (centres undefined) the results were ALDH1A1 inh 5%, Sfp PPTase inh 45µM*, Gal4-VP16 FLuc -3%, PLK1 PBD inh inconclusive and RORgamma inh -1%.
Screening CCc1ccc(NC(=O)CSc2nnc(-c3ccco3)o2)cc1 returned Sfp PPTase inh 11%, Gal4-VP16 FLuc 0%, PLK1 PBD inh -2% and RORgamma inh 1%.
`COc1cccc(NC(=S)NC(=O)c2cccnc2)c1` gave Sfp PPTase inh -27%, Gal4-VP16 FLuc -94%, PLK1 PBD inh 0% and RORgamma inh 20µM*.
COCCN(C(=S)Nc1ccccc1C)C(C)c1ccco1 (centres undefined) was read as Sfp PPTase inh -3%, Gal4-VP16 FLuc 7%, PLK1 PBD inh -16% and RORgamma inh inconclusive.
Screening COc1ccc(S(=O)(=O)Nc2cccc(C(C)=O)c2)cc1Br returned ALDH1A1 inh 32µM*, Sfp PPTase inh -4%, Gal4-VP16 FLuc -4%[10 µM], PLK1 PBD inh -5% and RORgamma inh 39%.
For CCS(=O)(=O)N1CCC(C(=O)Oc2ccc(Cl)cc2)CC1 the results were Sfp PPTase inh 11%, Gal4-VP16 FLuc 0%, PLK1 PBD inh 27µM* and RORgamma inh -13%.
